Screening data from PubChem.
C diff HTS = C. difficile growth inhibition. growth activity, negative = inhibition, % at 16 µg/mL (by protocol). Clostridium difficile clinical isolate growth, OD600, 24 h; active compounds read low. hit rate 0.25% among 86,000;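 active = mean growth activity at or below -80% and every replicate also at or below -80%; inconclusive = mean at or below -80% but some replicate above -80%; inactive = mean growth activity above -80%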;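 note: 0% = DMSO wells and -100% = levofloxacin 16 µg/mL wells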
T cruzi growth-1 = blocks T. cruzi growth in NIH3T3 culture; inhibition, % at 8.34 µM; T. cruzi beta-gal in NIH3T3, GalScreen luminescence, 90 h; hit rate 5.9% among 77,000; AID 624255;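 active = mean inhibition above about 93%, with at least 55% of replicates each passing it, limit read from the data, passing the limit was not always enough; inconclusive = only one of those two conditions holds; inactive = neither condition holds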
Pf Dd2 growth = P. falciparum Dd2 growth inhibition. hit rate 2.3% among 94,000. activity change, % at 10 µM. SYBR Green, 72 h; active compounds read low. AID 1159554; in the data active = activity change below about -80%; inconclusive = no clear call, values can overlap the other calls
T cruzi growth-2 = Trypanosoma cruzi proliferation inhibition. inhibition, % at 8.35 µM. AID 651739. shares compounds with T cruzi growth-1. hit rate 72% among 5,600. T. cruzi beta-gal in NIH3T3, GalScreen luminescence, 90 h;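 active = mean replicate inhibition above about 95% and at least 55% of replicates individually reaching it, limit read from the data; inconclusive = only one of the two criteria is met; inactive = neither criterion is met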
T cruzi growth-3 = blocks T. cruzi growth in NIH3T3 host cells; hit rate 21% among 5,600; T. cruzi beta-gal in NIH3T3, GalScreen luminescence, 90 h; AID 651740; inhibition, % at 2.09 µM; shares compounds with T cruzi growth-1;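 active = mean inhibition above about 95%, with at least 55% of replicates also reaching it, limit read from the data; inconclusive = meets just one of the two conditions; inactive = meets neither condition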;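 note: plate controls were neutral control median for no effect and positive control median for full effect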
NIH3T3 tox = NIH/3T3 (mouse) viability loss. hit rate 14% among 5,600. cytotoxicity (signal decrease), % at 8.35 µM. shares compounds with T cruzi growth-1. AID 651742. NIH/3T3 viability, CellTiter-Glo ATP luminescence, 90 h;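 active = mean signal decrease across replicates above about 35% based on untreated-well scatter, with enough replicates individually passing, limit read from the data; inconclusive = no rule stated though some were filed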;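 note: 0% = median of neutral control wells and 100% = median of positive control wells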
3T3 cytotox 2 = kills mouse NIH/3T3 fibroblasts. inhibition, % at 24.9 µM. shares compounds with T cruzi growth-1. AID 651744. hit rate 56% among 5,600. NIH/3T3 viability, CellTiter-Glo ATP luminescence, 90 h;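 active = mean loss of cell viability signal at or above a set limit, and enough replicates individually reaching it; inconclusive = meets only the mean limit or only the replicate share; inactive = meets neither condition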;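 note: 0% = median of neutral control wells and 100% = median of positive control wells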
An asterisk follows results filed as active; ? = inconclusive; nt = not tested or not shown. Sampled rows, rich in hits. Any-hit rate of the full collection: about 6.7%.

SMILES | C diff HTS | T cruzi growth-1 | Pf Dd2 growth | T cruzi growth-2 | T cruzi growth-3 | NIH3T3 tox | 3T3 cytotox 2
CN1[C@@H]2c3ccc(/C=C/c4ccccc4)c(=O)n3C[C@@H]2[C@@H](CO)[C@@H]1C(=O)N1CCCCC1 | 7 | 43 | 4 | nt | nt | nt | nt
C[C@H](CO)N1C[C@H](C)[C@@H](CN(C)C(=O)Nc2cccc3ccccc23)Oc2ccc(NS(=O)(=O)c3cccs3)cc2C1=O | nt | -26 | -1 | nt | nt | nt | nt
COc1cccc(-c2ccc3c(c2)[C@@H]2[C@@H](CCN2C(=O)C2CC2)[C@@H](CO)N3)c1 | -14 | nt | -65 | nt | nt | nt | nt
COc1ccccc1-c1cnc2c(c1)C(=O)N([C@H](C)CO)C[C@H](C)[C@H](CN(C)Cc1ccc(F)cc1)O2 | 9 | nt | -22 | nt | nt | nt | nt
C[C@@H]1CCCCO[C@@H](CN(C)S(=O)(=O)c2ccc(Cl)cc2)[C@H](C)CN([C@@H](C)CO)C(=O)c2cc(NC(=O)Nc3ccc4c(c3)OCO4)ccc2O1 | 3 | 103* | -65 | 110* | 80 | -2 | -11
CCC(=O)N1CC2(C1)CN(Cc1ccc3c(c1)OCO3)[C@@H](CO)c1c2c2ccc(OC)cc2n1C | -7 | nt | -58 | nt | nt | nt | nt
CN1c2ccc(-c3cccc(F)c3)cc2[C@H]2[C@H](CCN2C(=O)C2CC2)[C@@H]1CO | -5 | 117* | -8 | 102* | 64 | -3 | ?
Cn1cnc(S(=O)(=O)N2CCCCN3[C@H](CO)[C@H](c4ccc(-c5ccccc5)cc4)[C@@H]3C2)c1 | 6 | 55 | 29 | nt | nt | nt | nt
C[C@H]1CN([C@@H](C)CO)S(=O)(=O)c2ccc(-c3ccc(F)cc3)cc2O[C@H]1CN(C)C(=O)Nc1ccccc1F | 32 | ? | -76 | 110* | 76 | 56* | 55*
C[C@@H]1CN([C@@H](C)CO)C(=O)c2cc(NC(=O)Cc3ccccc3)ccc2O[C@@H](C)CCCCO[C@H]1CN(C)C(=O)Nc1ccccc1 | 8 | nt | -18 | nt | nt | nt | nt
Cc1ccc(-c2ccc3c(c2)O[C@@H](CN(C)Cc2ccncc2)[C@H](C)CN([C@H](C)CO)S3(=O)=O)cc1 | -27 | 123* | -84* | 88 | 100* | 98* | 106*
CN(C)C(=O)C[C@H]1C[C@@H]2c3cc(NC(=O)Nc4ccc(C(F)(F)F)cc4)ccc3O[C@@H]2[C@@H](CO)O1 | 2 | 5 | -14 | nt | nt | nt | nt
CC(C)NC(=O)Nc1ccc2c(c1)CC(=O)N([C@H](C)CO)C[C@H](C)[C@@H](CN(C)CC1CCCCC1)O2 | -1 | -32 | -37 | nt | nt | nt | nt
C[C@@H]1CCCCO[C@@H](CN(C)Cc2ccc(C(=O)O)cc2)[C@@H](C)CN([C@H](C)CO)C(=O)c2cc(N(C)C)ccc2O1 | 2 | 50 | 41 | nt | nt | nt | nt
O=C(Nc1cccc(F)c1)N1CCCCN2[C@H](CO)[C@H](c3ccc(C#Cc4cccnc4)cc3)[C@H]2C1 | 29 | 96* | -54 | 108* | 48 | 22 | 103*
COc1ccc(S(=O)(=O)N(C)C[C@@H]2OCCCC[C@@H](C)Oc3ccc(NC(=O)C4CCCCC4)cc3C(=O)N([C@@H](C)CO)C[C@@H]2C)cc1 | -2 | 99* | -80 | 94 | 57 | 12 | 72*
COc1ccc(NC(=O)N[C@H]2CC[C@@H](CCn3cc(C4(O)CCCC4)nn3)O[C@@H]2CO)cc1 | 1 | 25 | -20 | nt | nt | nt | nt
CC(C)CC#Cc1cnc2c(c1)C(=O)N([C@@H](C)CO)C[C@@H](C)[C@@H](CN(C)Cc1ccc(F)cc1)O2 | 11 | ? | -57 | 108* | 58 | 5 | 57*
COCCNC(=O)[C@H]1[C@H](CO)[C@H]2Cn3c(ccc(-c4ccc(OC)cc4)c3=O)[C@@H]1N2C(=O)NC(C)C | 4 | 100* | 20 | 18 | -23 | 14 | 19
CC(C)C#Cc1ccc2c(c1)O[C@@H](CN(C)Cc1cccnc1)[C@@H](C)CN([C@@H](C)CO)S2(=O)=O | 7 | 97 | -49 | nt | nt | nt | nt
C[C@H](CO)N1C[C@H](C)[C@H](CN(C)S(=O)(=O)c2ccc(Cl)cc2)Oc2ccc(NC(=O)Nc3cccc4ccccc34)cc2C1=O | 0 | 93 | -36 | nt | nt | nt | nt
C[C@H]1CN([C@@H](C)CO)C(=O)Cc2cc(NC(=O)Nc3ccc(C(F)(F)F)cc3)ccc2O[C@@H]1CN(C)Cc1ccc(C(=O)Nc2ccccc2N)cc1 | 4 | 41 | -72 | nt | nt | nt | nt
COc1ccc(S(=O)(=O)N(C)C[C@@H]2OCCCC[C@H](C)Oc3ccc(NS(=O)(=O)c4c(C)noc4C)cc3C(=O)N([C@H](C)CO)C[C@H]2C)cc1 | -2 | 69 | -73 | nt | nt | nt | nt
O=C(C[C@@H]1CC[C@@H]2[C@H](COC[C@@H](O)CN2Cc2ccc3c(c2)OCO3)O1)N1CCOCC1 | nt | -12 | 1 | nt | nt | nt | nt
C[C@H](CO)N1C[C@H](C)[C@H](CN(C)Cc2ccccc2)OCCCC[C@H](C)Oc2ccc(NC(=O)Nc3ccc(C(F)(F)F)cc3)cc2C1=O | 35 | 87 | -12 | nt | nt | nt | nt
SMILES | C diff HTS | T cruzi growth-1 | Pf Dd2 growth | T cruzi growth-2 | T cruzi growth-3 | NIH3T3 tox | 3T3 cytotox 2
COC(=O)c1cn(C[C@H](Cc2ccccc2)NC(=O)c2ccccc2)nn1 | -4 | nt | nt | nt | nt | nt | nt
COc1ccc2c3c([nH]c2c1)[C@@H](CO)N(C(=O)c1cccc(F)c1)CC31CN(S(=O)(=O)c2cccs2)C1 | nt | nt | -21 | nt | nt | nt | nt
Cc1ccccc1S(=O)(=O)N1CCCCN2[C@@H](CO)[C@@H](c3ccc(-c4ccccc4)cc3)[C@@H]2C1 | 1 | 55 | -75 | nt | nt | nt | nt
O=C(Nc1ccccc1)N1CCCCN2[C@@H](CO)[C@@H](c3ccc(C#Cc4ccccc4)cc3)[C@@H]2C1 | 46 | 68 | -51 | nt | nt | nt | nt
C[C@H](CO)N1C[C@H](C)[C@@H](CN(C)C(=O)Nc2ccc3c(c2)OCO3)Oc2ccc(NS(=O)(=O)c3ccccc3)cc2CC1=O | nt | 25 | 1 | nt | nt | nt | nt
CC(C)CC#Cc1cnc2c(c1)C(=O)N([C@@H](C)CO)C[C@@H](C)[C@H](CN(C)Cc1ccccc1F)O2 | -12 | 119* | -31 | 108* | 75 | 6 | 103*
CCCNC(=O)N(C)C[C@H]1Oc2cc(-c3ccccc3F)ccc2S(=O)(=O)N([C@@H](C)CO)C[C@H]1C | 0 | nt | 20 | nt | nt | nt | nt
Cc1noc(C)c1NC(=O)Nc1ccc2c(c1)C(=O)N([C@H](C)CO)C[C@@H](C)[C@@H](CN(C)C(=O)Nc1ccc(C(F)(F)F)cc1)OCCCC[C@@H](C)O2 | 7 | 50 | -87* | nt | nt | nt | nt
CCCN(C)C[C@@H]1OCCCC[C@H](C)Oc2ccc(NC(=O)CCC(F)(F)F)cc2C(=O)N([C@H](C)CO)C[C@@H]1C | 3 | 25 | -1 | nt | nt | nt | nt
COc1ccccc1C(=O)Nc1ccc2c(c1)OC[C@@H](C)N(CC1CC1)C[C@@H](C)[C@@H](OC)CN(C)C2=O | nt | -33 | nt | nt | nt | nt | nt
N#C[C@@H]1[C@@H](c2ccccc2C2=CCCCC2)[C@@H](CO)N1C(=O)Cc1ccncc1 | 2 | nt | -22 | nt | nt | nt | nt
CCCC#Cc1ccc([C@@H]2[C@@H](CO)N3CCCCN(S(C)(=O)=O)C[C@H]23)cc1 | -1 | 11 | 20 | nt | nt | nt | nt
COc1ccc2c3c([nH]c2c1)[C@@H](CO)N(C(C)=O)CC31CCN(C(=O)c2ccc3c(c2)OCO3)CC1 | -12 | nt | -8 | nt | nt | nt | nt
N#C[C@H]1[C@H](c2ccc(C#CC3(O)CCCC3)cc2)[C@H](CO)N1C(=O)C1CCC1 | 4 | 100* | -45 | 107* | 66 | 15 | 64*
